Measured values from ChEMBL document CHEMBL4513146, “CO-ADD screening of Karazin Kharkiv National University (Ukraine) compounds”.
Results with a measured potency or affinity are listed apart.

Legend:
Staphylococcus aureus = conditions: Concentration 32 ug.mL-1;; ASSAY_TEST Inhibition of Bacterial Growth; detection method Absorption (OD600); MEDIA CAMHB; plate type 384well; NBS; CORNING #3640; time 18 hr
Escherichia coli = conditions: Concentration 32 ug.mL-1;; ASSAY_TEST Inhibition of Bacterial Growth; detection method Absorption (OD600); MEDIA CAMHB; plate type 384well; NBS; CORNING #3640; time 18 hr

SMILES | Inhibition (Staphylococcus aureus) [%] | Inhibition (Escherichia coli) [%]
CCCn1c(=O)c2sccc2n2c(CCC(=O)NCCC34CC5CC(CC(C5)C3)C4)nnc12 | 0.48 | -2.55
Cc1ccc(NC(=O)Cn2nc3c(SC4CCCCC4)nccn3c2=O)cc1F | 10.42 | -1.05
Cc1ccc(-c2ccc3nn(Cc4nc(-c5ccc(OC(F)(F)F)cc5)no4)c(=O)n3n2)cc1 | 8.38 | -3.94
COc1cccc(NC(=O)Cn2nc3c(Oc4ccccc4)nccn3c2=O)c1 | 0.03 | -5.32
COc1cccc(CN(c2ccc(C)c(F)c2)S(=O)(=O)c2ccc3nncn3c2)c1 | -7.58 | -16.33
CCOc1ccc(NC(=O)Cn2nc3c(N4CCCC4)nccn3c2=O)cc1 | 0.84 | -1.53
Cc1ccccc1CSc1nnc2c(=O)n(-c3ccc(Br)cc3)ccn12 | 1.11 | -8.83
CCc1ccc(N(Cc2ccc(C)cc2)S(=O)(=O)c2cccn3cnnc23)cc1 | 18.47 | 2.14
Cc1ccc(C(=O)CSc2nnc3c(=O)n(-c4ccc(F)cc4)ccn23)c(C)c1 | 7.85 | -6
O=C(CSc1nc2ccccc2n2c(-c3ccccc3)nnc12)Nc1ccc(Br)cc1 | 12.1 | -0.27
CCOc1ccc(-n2ccn3c(SCC(=O)Nc4ccc(C)c(C)c4)nnc3c2=O)cc1 | -4.99 | -21.19
O=C(CSc1nnc2c(=O)n(-c3ccccc3)ccn12)Nc1cc(F)ccc1F | 5.32 | -13.66
CCCc1nnc2c(=O)n(CC(=O)Nc3ccc(Br)cc3F)c3ccccc3n12 | -16.77 | -13.67
O=c1c2nnc(SCc3ccc(Cl)cc3)n2ccn1-c1ccc(F)c(F)c1 | 4.12 | 3.28
COc1ccc(N(Cc2cccc(C)c2)S(=O)(=O)c2ccc3nncn3c2)cc1 | -29.14 | -12.64
CCOc1ccc(-n2ccn3c(SC(C)C(=O)Nc4ccc(OC)cc4)nnc3c2=O)cc1 (stereo unspecified) | 5.98 | -5.92
Cc1ccc(Cn2c(=O)c3ccccc3n3c(=O)n(CC#N)nc23)cc1 | 3.14 | -7.28

SMILES | Inhibition (Staphylococcus aureus) [%] | Inhibition (Escherichia coli) [%]
CC(C)(C)Sc1ccc2nn(CC(=O)Nc3ccc(Cl)cc3)c(=O)n2n1 | 3.13 | 0.89
CCOc1ccccc1NC(=O)Cn1nc2c(Oc3cccc(OC)c3)nccn2c1=O | 11.72 | -4.66
CCOC(=O)c1ccccc1NC(=O)Cn1nc2c(Sc3ccccc3)nccn2c1=O | 8.61 | -3.65
Cc1ccc(Cl)cc1NC(=O)CSc1nc2ccccc2n2c(C)nnc12 | -8.21 | -3.62
COc1ccc(-n2ccn3c(=O)n(Cc4cc(C)ccc4C)nc3c2=O)cc1Cl | 5.41 | -0.01
CCc1ccc(N(Cc2ccccc2C)S(=O)(=O)c2cccn3c(CC)nnc23)cc1 | 11.1 | -3.02
Cc1cccc(CN(c2ccc(C(C)C)cc2)S(=O)(=O)c2cccn3c(C)nnc23)c1 | 5.76 | -1.18
O=C(CSc1nnc2c(=O)n(-c3ccc(F)cc3)ccn12)c1ccccc1Cl | 19.94 | -2.26
Cc1ccc(NC(=O)CSc2nc3ccccc3n3c(C)nnc23)cc1C | -20.91 | -12.4
CCOc1ccc(NC(=O)Cn2nc3c4cc(-c5ccc(C)cc5)nn4ccn3c2=O)cc1 | 9.82 | 2.19
CCC(C)NC(=O)Cn1nc2ccc(SCc3ccc(Cl)cc3)nn2c1=O (stereo unspecified) | 7.31 | -1.43
COc1ccc(-c2cc3c4nnc(SCC(=O)Nc5cccc(Cl)c5C)n4ccn3n2)cc1 | -7.92 | -11.64
CCOc1ccc(-n2ccn3c(SCC(=O)Nc4ccc5c(c4)OCCO5)nnc3c2=O)cc1 | 4.27 | -9.56
CCOc1ccc(NC(=O)Cn2nc3c4cc(-c5ccc(C)c(C)c5)nn4ccn3c2=O)cc1 | -9.23 | 1.9
COC(=O)c1ccccc1NC(=O)Cn1nc2c(Oc3ccc(C)cc3)nccn2c1=O | -0.21 | -6.37
Cc1cc2nn(CC(=O)Nc3ccccc3F)c(=O)n2c(Nc2ccc(F)c(C)c2)n1 | 11.73 | -0.72
